Tests used:
Details in all cases: concentration: 1 μM, replicates: in singlicate; n = 1
[1] = test system: CHEK2
[2] = test system: CIT
[3] = test system: CLK1
[4] = test system: CLK2
[5] = test system: CLK3
[6] = test system: CLK4
[7] = test system: CSF1R-autoinhibited
[8] = test system: CSF1R
[9] = test system: CSK
[10] = test system: CSNK1A1L
[11] = test system: CSNK1A1
[12] = test system: CSNK1D
[13] = test system: CSNK1E
[14] = test system: CSNK1G1
[15] = test system: CSNK1G2
[16] = test system: CSNK1G3
[17] = test system: CSNK2A1
[18] = test system: CSNK2A2
[19] = test system: T1, CTK
T1 construct: gene MATK

[20] = test system: DAPK1
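Note: KINOMEscan kinase panel screen.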

Row | SMILES | %Inh [1] [%] | %Inh [2] [%] | %Inh [3] [%] | %Inh [4] [%] | %Inh [5] [%] | %Inh [6] [%] | %Inh [7] [%] | %Inh [8] [%] | %Inh [9] [%] | %Inh [10] [%] | %Inh [11] [%] | %Inh [12] [%] | %Inh [13] [%] | %Inh [14] [%] | %Inh [15] [%] | %Inh [16] [%] | %Inh [17] [%] | %Inh [18] [%] | %Inh [19] [%] | %Inh [20] [%]
1 | CC(=O)Nc1nc2cnc(Nc3cc(NC(=O)c4cccc(CCC#N)c4)ccc3C)nc2s1 | 0 | 34 | 0 | 3 | 0 | 12 | 0 | 90.9 | 0 | 0 | 23 | 3 | 0 | 2 | 7 | 0 | 0 | 9 | 0 | 0
2 | Cn1ccc2ncnc(Oc3ccc(Nc4nc5ccccc5[nH]4)cc3)c21 | 23 | 8 | 0 | 12 | 0 | 0 | 0 | 17 | 0 | 8 | 0 | 0 | 0 | 0 | 0 | 0 | 0 | 0 | 0 | 0
3 | O=S(=O)(c1ccc(-c2ccnc3[nH]ccc23)cc1)N1CCCC1 [GSK846226] | 15 | 36 | 63 | 45 | 57 | 41 | 0 | 17 | 10 | 2 | 0 | 7 | 41 | 5 | 0 | 37 | 4 | 6 | 0 | 58
4 | Cn1ccc2ncnc(Oc3ccc(NC(=O)Nc4ccccc4)cc3)c21 | 14 | 22 | 1 | 0 | 0 | 14 | 10 | 95.1 | 0 | 3 | 4 | 13 | 5 | 0 | 11 | 0 | 14 | 0 | 0 | 11
5 | Cl.NC(=O)c1cccc(Nc2nccc(Nc3ccc(Oc4cccc(Cl)c4)c(Cl)c3)n2)c1 [GW659008] | 0 | 19 | 13 | 0 | 10 | 17 | 22 | 14 | 17 | 16 | 1 | 5 | 8 | 0 | 0 | 17 | 15 | 19 | 2 | 0
6 | CCn1c(-c2ccccn2)nc2cnccc21 [SB-736398] | 0 | 20 | 3 | 0 | 0 | 4 | 4 | 42 | 0 | 0 | 0 | 0 | 4 | 0 | 0 | 0 | 0 | 0 | 0 | 0
7 | COc1ccc(CNC(=O)NC2CCN(c3ccnc(Nc4cc(OC)c(OC)c(OC)c4)n3)C2)cc1 (stereo not shown) [GSK1379748] | 47 | 20 | 11 | 0 | 0 | 0 | 17 | 13 | 0 | 0 | 0 | 0 | 14 | 0 | 0 | 23 | 6 | 9 | 0 | 0
8 | COC(=O)c1c(-c2ccccc2)c2cc(C(=O)O)ccc2c(=O)n1Cc1ccccc1 | 13 | 2 | 0 | 13 | 0 | 0 | 0 | 50 | 8 | 0 | 0 | 7 | 0 | 0 | 0 | 0 | 0 | 0 | 0 | 0
9 | Cc1ccc(-c2cc(-c3c[nH]nc3-c3ccccn3)ccn2)cc1 [GW684088] | 53 | 26 | 14 | 9 | 0 | 38 | 49 | 14 | 0 | 0 | 21 | 26 | 18 | 10 | 22 | 24 | 0 | 0 | 0 | 11
10 | Cl.c1ccc(-c2n[nH]cc2-c2ccnc(-c3ccc(CN4CCOCC4)cc3)c2)nc1 [GW776245] | 0 | 10 | 0 | 10 | 0 | 0 | 0 | 0 | 10 | 1 | 61 | 58 | 37 | 16 | 36 | 0 | 0 | 0 | 0 | 13
11 | CS(=O)(=O)c1ccc(-c2c(-c3ncn[nH]3)sc(N3CCOCC3)c2C#N)cc1 | 5 | 4 | 5 | 8 | 0 | 0 | 0 | 27 | 16 | 0 | 48 | 0 | 4 | 1 | 0 | 0 | 0 | 24 | 26 | 5

Reference: paper PMC5540273 (PLoS ONE, 2017)
